Reference: PubChem BioAssay (NCATS)
Where “and” joins values, the source holds several entries; their conditions need not be identical. Equal values may be shown once. Results filed as inconclusive are left out. The source holds several records for some structures; these can differ, active in one and inactive in another. Calls of active or inactive are those of the source. Unless noted, calls follow the shape of the dose curve; as a rule, active = well fitted curve in the direction sought with a large enough effect; inconclusive = small, poorly fitted or top-dose-only effect, or another doubt; inactive = no such curve, though single readings can be large; an effect the other way counts as inactive or inconclusive.

Key:
[1] = target: Cellular tumor antigen p53 (Homo sapiens) (UniProt P04637); test: Primary qHTS for small molecule compounds that upregulate eGFP-tagged delta133p53alpha (in N-terminal) cells. (AID 2060322); conditions: NCI-H358 eGFP-delta133p53alpha fluorescence, 24 h; activation: active compounds read high; also: nearly all actives have a fitted effect of over 75% in size; also: potency is read from the fitted curve at half-maximal effect;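 as to activation: cells pre-induced with doxycycline then dosed without doxycycline; 0% = DMSO vehicle and 100% = reference activator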
Chain of Cellular tumor antigen p53 (Homo sapiens) (P04637 whole entry, looked up): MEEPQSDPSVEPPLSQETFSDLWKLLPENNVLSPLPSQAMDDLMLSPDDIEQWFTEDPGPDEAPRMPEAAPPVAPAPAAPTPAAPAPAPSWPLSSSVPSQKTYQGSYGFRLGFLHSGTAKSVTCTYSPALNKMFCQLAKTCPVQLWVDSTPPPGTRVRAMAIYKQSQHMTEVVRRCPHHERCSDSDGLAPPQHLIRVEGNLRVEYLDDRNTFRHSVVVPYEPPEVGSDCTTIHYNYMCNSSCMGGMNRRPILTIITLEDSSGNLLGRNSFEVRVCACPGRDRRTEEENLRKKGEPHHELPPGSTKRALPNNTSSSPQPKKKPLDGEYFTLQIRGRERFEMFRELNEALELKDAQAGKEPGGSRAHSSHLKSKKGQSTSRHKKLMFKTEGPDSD
Outline: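 NCI-H358 cells pre-induced 24 h with 10 ng/ml doxycycline for eGFP-delta133p53alpha, plated dox-free and exposed 24 h at 37C to titrated compounds. Fixed, Hoechst-stained; gated GFP peak intensity by laser scanning cytometry, normalized to DMSO (0%) and 57.5 uM 5-azacytidine (100%).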

[2] = target: Aldehyde dehydrogenase, mitochondrial (Homo sapiens) (UniProt P05091); test: qHTS for Inhibitors of the Aldehyde Dehydrogenase Family (ALDH2) Primary screen (AID 2061308); conditions: ALDH2 enzyme inhibition qHTS, 1536-well; series mostly up to 56 µM;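 also: plate controls were vehicle for no effect and reference inhibitor for full effect; nearly all actives have a fitted effect of over 55% in size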
[3] = target: Retinaldehyde dehydrogenase 3 (Homo sapiens) (UniProt P47895); test: qHTS for Inhibitors of the Aldehyde Dehydrogenase Family (ALDH1A3) Primary screen (AID 2061315); conditions: ALDH inhibition qHTS; series mostly up to 56 µM;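 also: plate controls were DMSO vehicle for no effect and reference inhibitor for full effect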
[4] = BET inhibitor-based combinations targeting novel dependencies in MECOM-rearranged (r) AML: MV-4-11 cell line (AID 2202233); conditions: MV-4-11 AML viability, CellTiter-Glo luminescence, 48 h; series mostly up to 46 µM; also: nearly all actives have a fitted effect of over 45% in size; also: potency is read from the fitted curve at half-maximal effect
Outline: (§1)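 Normalized to DMSO and empty-well controls, the luminescence data from CellTiter-Glo after 48 hr drug exposure were fitted across 11 concentrations. Reported metrics are area under the dose-response curve and its Z-transformed form.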

[5] = BET inhibitor-based combinations targeting novel dependencies in MECOM-rearranged (r) AML: HNT-34 cell line (AID 2202234); conditions: HNT-34 AML viability, CellTiter-Glo luminescence, 48 h; series mostly up to 46 µM; also: nearly all actives have a fitted effect of over 35% in size; also: potency is read from the fitted curve at half-maximal effect
Outline: as §1

[6] = BET inhibitor-based combinations targeting novel dependencies in MECOM-rearranged (r) AML: SET-2 cell line (AID 2202231); conditions: SET-2 AML cells viability, CellTiter-Glo luminescence, 48 h; viability: active compounds read low, concentration not given here; also: nearly all actives have a fitted effect of over 35% in size; also: potency is read from the fitted curve at half-maximal effect;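 as to viability: plate controls were DMSO treated cells for no effect and wells without cells for full effect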
Outline: (§2)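 Here, 11-point titrations of each agent were applied to 500 seeded cells and incubated 48 hr; CellTiter-Glo signal, scaled against DMSO and empty wells, was integrated as AUC, then Z-scored within the individual line.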

[7] = BET inhibitor-based combinations targeting novel dependencies in MECOM-rearranged (r) AML: UCSD-AML1 cell line (AID 2202235); conditions: UCSD-AML1 AML cells viability, CellTiter-Glo, 48 h; series mostly up to 46 µM; also: nearly all actives have a fitted effect of over 40% in size; also: potency is read from the fitted curve at half-maximal effect
Outline: as §1

[8] = BET inhibitor-based combinations targeting novel dependencies in MECOM-rearranged (r) AML: AML-191 cell line (AID 2202236; also: nearly all actives have a fitted effect of over 35% in size; also: potency is read from the fitted curve at half-maximal effect); conditions: AML-191 viability, CellTiter-Glo luminescence, 48 h; series mostly up to 46 µM
Outline: as §2

[9] = BET inhibitor-based combinations targeting novel dependencies in MECOM-rearranged (r) AML: AML-194 cell line (AID 2202237; also: nearly all actives have a fitted effect of over 40% in size; also: potency is read from the fitted curve at half-maximal effect); conditions: AML-194 (MECOM-r AML) viability, CellTiter-Glo, 48 h; series mostly up to 46 µM
Outline: as §2

[10] = BET inhibitor-based combinations targeting novel dependencies in MECOM-rearranged (r) AML: OCI-AML3 cell line (AID 2202232); conditions: CellTiter-Glo luminescence, 48 h; Potency: OCI-AML3 viability; series mostly up to 46 µM; also: nearly all actives have a fitted effect of over 35% in size; also: potency is read from the fitted curve at half-maximal effect
Outline: as §2

[11] = target: Retinaldehyde dehydrogenase 3 (Homo sapiens) (UniProt P47895); test: qHTS for Inhibitors of the Aldehyde Dehydrogenase Family (ALDH1A3) Validation screen (AID 2061312); conditions: ALDH1A3 enzyme inhibition qHTS validation, fluorescence; series mostly up to 84.7 µM; also: % is scaled to controls: 0 for no effect and ±100 for the full control effect; nearly all actives have a fitted effect of over 45% in size
[12] = qHTS for Inhibitors of the Aldehyde Dehydrogenase Family (ALDH1A2, ALDH1A3, ALDH2, ALDH3A1) (AID 2061307); conditions: ALDH inhibition qHTS; series mostly up to 50.3 µM; also: test system not described further here; potency is read from the fitted curve at half-maximal effect; nearly all actives have a fitted effect of over 50% in size
[13] = target: Retinaldehyde dehydrogenase 3 (Homo sapiens) (UniProt P47895); test: qHTS for Inhibitors of the Aldehyde Dehydrogenase Family (ALDH1A3) Confirmatory screens (AID 2061311); conditions: ALDH inhibition qHTS; series mostly up to 46 µM; also: potency is read from the fitted curve at half-maximal effect; nearly all actives have a fitted effect of over 60% in size
[14] = target: Retinal dehydrogenase 2 (Homo sapiens) (UniProt O94788); test: qHTS for Inhibitors of the Aldehyde Dehydrogenase Family (ALDH1A2) Confirmation screens (AID 2061314); conditions: ALDH1A2 enzyme inhibition qHTS confirmation; series mostly up to 45.9 µM; also: potency is read from the fitted curve at half-maximal effect; nearly all actives have a fitted effect of over 65% in size
[15] = target: Aldehyde dehydrogenase 1A1 (Homo sapiens) (UniProt P00352); test: qHTS for Inhibitors of the Aldehyde Dehydrogenase Family (ALDH1A1) Confirmatory screens (AID 2061316); conditions: ALDH inhibition qHTS; series mostly up to 47.3 µM; also: potency is read from the fitted curve at half-maximal effect; nearly all actives have a fitted effect of over 65% in size
[16] = target: Aldehyde dehydrogenase, mitochondrial (Homo sapiens) (UniProt P05091); test: qHTS for Inhibitors of the Aldehyde Dehydrogenase Family (ALDH2) Validation screens (AID 2061302; active = well fitted inhibition curve with a large enough effect; title and protocol of this record describe different tests;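 also: plate controls were DMSO vehicle for no effect and maximal DPI positive control response for full effect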); conditions: ALDH inhibition qHTS; series mostly up to 42.6 µM

Cc1nc2c(-c3cnc(N)nc3)nc(N3CCOCC3)nc2n1C(C)C
active: Potency [1] 9.66 µM | Potency [4] 0.296 µM | Potency [5] 0.525 µM
inactive: activation [1] 14.3% | Potency [2] | Potency [3]

Cc1cc(C)c(CNC(=O)c2cc(-c3ccc(CN4CCOCC4)cc3)cc3c2cnn3C2CCCC2)c(=O)[nH]1
inactive: activation [1] 7.64% | Potency [2] | Potency [3]
active: Potency [1] 4.31 µM | Potency [4] 29.5 µM

O=C(Nc1cc(C(F)(F)F)cc(C(F)(F)F)c1)c1cc(Cl)ccc1O
inactive: activation [1] 2.31% | Potency [2] | Potency [3]
active: Potency [1] 3.01 µM | Potency [6] 2.35 µM | Potency [4] 1.86 µM | Potency [5] 2.35 µM | Potency [7] 1.66 µM | Potency [8] 1.18 µM | Potency [9] 2.63 µM

NS(=O)(=O)NCCNc1nonc1C(=Nc1ccc(F)c(Br)c1)NO
active: Potency [1] 2.16 µM
inactive: activation [1] -6.33% and -3% | Potency [2] | Potency [3] | viability [6] 106% | Potency [10] | Potency [4] | Potency [5] | Potency [7] | Potency [8] | Potency [9]

Cc1ccc(NC(=O)C2(c3ccc4c(c3)OC(F)(F)O4)CC2)nc1-c1cccc(C(=O)O)c1
active: Potency [1] 0.153 µM
inactive: activation [1] -10.5% | Potency [2] | Potency [11] | Potency [3] | viability [6] 94.8% | Potency [10] | Potency [5] | Potency [7] | Potency [8] | Potency [9]

Cc1coc2c1C(=O)C(=O)c1c-2ccc2c(C)cccc12
active: Potency [1] 13.5 µM | Potency [12] 4.49 µM | Potency [13] 12.7 µM | Potency [14] 11.3 µM | Potency [15] 3.57 µM
inactive: activation [1] 9.22%

Cc1cc(Nc2nc(N[C@@H](C)c3ncc(F)cn3)ncc2Cl)n[nH]1
inactive: activation [1] -0.181% and 24.8% | Potency [2] | Potency [11] | Potency [3]
active: Potency [1] 21.7 µM | Potency [6] 1.48 µM | Potency [10] 1.32 µM | Potency [5] 2.63 µM | Potency [8] 0.132 µM

COc1cc2nc(N3CCCN(C)CC3)nc(NC3CCN(Cc4ccccc4)CC3)c2cc1OC
active: Potency [1] 30.6 µM | Potency [6] 18.6 µM | Potency [10] 8.33 µM | Potency [4] 6.61 µM | Potency [7] 6.61 µM | Potency [8] 14.8 µM | Potency [9] 10.5 µM
inactive: activation [1] -2.51% | Potency [16]

COCCOc1nc(-c2ccc(Cl)c(Cl)c2)n(-c2ccc(NC(=O)CCl)cc2)n1
active: Potency [1] 15.1 µM | Potency [6] 1.86 µM | Potency [10] 2.09 µM | Potency [4] 5.25 µM | Potency [5] 0.662 µM | Potency [8] 1.05 µM | Potency [9] 0.934 µM
inactive: activation [1] 36.6% | Potency [2] | Potency [11]

COc1ccc(-c2cc3nccn3c(Nc3ncccc3C(N)=O)n2)cc1OC
inactive: activation [1] 14.1% | Potency [2] | Potency [3]
active: Potency [1] 4.78 µM | Potency [4] 0.372 µM | Potency [7] 6.61 µM | Potency [8] 8.33 µM

Nc1nc(NCCNc2ncc(-n3ccnc3)c(-c3ccc(Cl)cc3Cl)n2)ccc1[N+](=O)[O-]
inactive: activation [1] -14% | Potency [2] | Potency [3] | viability [6] 116% | Potency [10] | Potency [9]
active: Potency [1] 8.49 µM

Cn1c2ccccc2c2c3c(c4c5ccccc5n(CCC#N)c4c21)CNC3=O
inactive: activation [1] -13.5% | Potency [2] | Potency [3]
active: Potency [1] 16.9 µM | Potency [4] 0.417 µM | Potency [5] 3.32 µM | Potency [7] 8.33 µM | Potency [8] 3.32 µM | Potency [9] 4.68 µM

Cc1nccn1CC1CCc2c(c3ccccc3n2C)C1=O (configuration not stated)
active: Potency [1] 34.7 µM
inactive: activation [1] 4.27% and -3.67% | Potency [2] | Potency [3]

CCCNC(=O)Nc1ccc(Oc2ncnc3cc(OC)c(OC)cc23)cc1Cl
inactive: activation [1] 17.1% | Potency [2] | Potency [3] | viability [6] 92.8% | Potency [10] | Potency [5] | Potency [7] | Potency [8] | Potency [9]
active: Potency [1] 26.9 µM

C[C@]12CC[C@@H]3c4ccc(O)cc4CC[C@H]3[C@@H]1CC[C@@H]2OC(=O)CCC1CCCC1
active: Potency [1] 30.9 µM
inactive: activation [1] 19.6% | Potency [2] | Potency [11] | Potency [3]

CCCC(C(=O)OCCN(CC)CC)(c1ccccc1)c1ccccc1
inactive: activation [1] -51.2% | Potency [16] | Potency [11]
active: Potency [1] 34.7 µM

O=C(Nc1ccc([N+](=O)[O-])cc1Cl)c1cc(Cl)ccc1O
inactive: activation [1] 122% and -83.1% | Potency [16]
active: Potency [1] 4.26 µM | Potency [10] 1.66 µM | Potency [4] 4.17 µM | Potency [5] 1.05 µM | Potency [7] 1.32 µM | Potency [8] 1.05 µM | Potency [9] 1.48 µM
